What all share (experiment): DAPPL (digital affinity profiling via proximity ligation, sequencing); 10 mM Tris-HCl pH 7.5, 50 mM NaCl, 1 mM DTT, 4% glycerol, room temperature, 30 min; GST-TFs on glutathione beads, 16-mer random dsDNA library, 0.1% formaldehyde crosslink after washing; high values mean tight binding
The target in one assay is T1, FLI1 (Homo sapiens, UniProt Q01543 1-452).
T1 sequence: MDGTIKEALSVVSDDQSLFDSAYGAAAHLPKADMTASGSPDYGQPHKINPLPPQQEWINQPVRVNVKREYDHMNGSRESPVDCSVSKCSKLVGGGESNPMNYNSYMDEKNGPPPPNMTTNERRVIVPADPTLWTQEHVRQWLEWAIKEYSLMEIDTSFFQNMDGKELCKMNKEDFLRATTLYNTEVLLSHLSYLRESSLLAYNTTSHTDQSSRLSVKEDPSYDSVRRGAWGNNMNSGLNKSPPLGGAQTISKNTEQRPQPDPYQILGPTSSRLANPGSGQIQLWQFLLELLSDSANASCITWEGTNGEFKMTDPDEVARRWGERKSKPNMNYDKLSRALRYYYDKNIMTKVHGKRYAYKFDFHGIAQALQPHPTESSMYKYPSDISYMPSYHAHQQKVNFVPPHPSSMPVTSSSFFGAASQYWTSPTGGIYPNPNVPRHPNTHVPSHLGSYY
The conditions noted are these: protein: recombinant; tags: N-terminal GST; dsDNA, one strand shown. The method in brief: (§1)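 Pools were built from human transcription factors expressed in yeast as GST fusions, captured on glutathione beads and DNA-barcoded, along with a tag-only sample. Incubation with 200 nmole of a 16-mer random double-stranded DNA library lasted 30 min at room temperature in Tris/NaCl/DTT/glycerol buffer, and was followed by washing, 0.1% formaldehyde crosslinking, proximity ligation, PCR amplification and Illumina NextSeq500 sequencing. Binding signal is the quotient of each hexamer's read frequency for a factor and its frequency for the tag-only sample.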

Another assay has as its target T2, ELK1 (Homo sapiens, UniProt P19419 1-428).
T2 sequence: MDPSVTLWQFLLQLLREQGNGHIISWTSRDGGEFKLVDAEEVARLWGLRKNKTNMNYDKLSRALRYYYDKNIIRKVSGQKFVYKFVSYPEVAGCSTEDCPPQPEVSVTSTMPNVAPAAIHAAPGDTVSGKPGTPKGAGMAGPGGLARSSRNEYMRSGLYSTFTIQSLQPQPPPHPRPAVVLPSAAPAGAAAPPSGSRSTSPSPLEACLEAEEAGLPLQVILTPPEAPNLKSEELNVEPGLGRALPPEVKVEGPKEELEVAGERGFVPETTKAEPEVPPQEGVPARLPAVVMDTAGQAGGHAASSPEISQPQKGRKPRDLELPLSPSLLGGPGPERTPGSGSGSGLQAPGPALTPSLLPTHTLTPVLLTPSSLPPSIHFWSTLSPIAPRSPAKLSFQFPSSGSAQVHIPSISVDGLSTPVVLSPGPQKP
The conditions noted are these: protein: recombinant; tags: N-terminal GST; dsDNA, one strand shown. In outline:
as §1

Another assay deals with T3, GABPA (Homo sapiens, UniProt Q06546 1-454).
T3 sequence: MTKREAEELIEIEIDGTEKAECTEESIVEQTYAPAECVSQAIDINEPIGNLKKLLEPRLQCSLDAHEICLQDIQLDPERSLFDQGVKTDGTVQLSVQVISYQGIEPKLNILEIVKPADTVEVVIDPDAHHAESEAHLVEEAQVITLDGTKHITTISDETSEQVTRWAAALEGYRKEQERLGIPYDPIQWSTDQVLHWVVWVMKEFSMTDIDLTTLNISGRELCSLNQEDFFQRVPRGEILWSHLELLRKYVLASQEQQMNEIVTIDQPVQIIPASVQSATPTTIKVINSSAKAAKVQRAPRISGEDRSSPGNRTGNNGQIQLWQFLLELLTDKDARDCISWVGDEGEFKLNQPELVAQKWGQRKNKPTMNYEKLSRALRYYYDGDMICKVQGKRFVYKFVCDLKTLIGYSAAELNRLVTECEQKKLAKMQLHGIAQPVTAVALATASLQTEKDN
The conditions noted are these: protein: recombinant; tags: N-terminal GST; dsDNA, one strand shown. In outline:
as §1

Another assay concerns the target T4, ERG (Homo sapiens, UniProt P11308 1-479).
T4 sequence: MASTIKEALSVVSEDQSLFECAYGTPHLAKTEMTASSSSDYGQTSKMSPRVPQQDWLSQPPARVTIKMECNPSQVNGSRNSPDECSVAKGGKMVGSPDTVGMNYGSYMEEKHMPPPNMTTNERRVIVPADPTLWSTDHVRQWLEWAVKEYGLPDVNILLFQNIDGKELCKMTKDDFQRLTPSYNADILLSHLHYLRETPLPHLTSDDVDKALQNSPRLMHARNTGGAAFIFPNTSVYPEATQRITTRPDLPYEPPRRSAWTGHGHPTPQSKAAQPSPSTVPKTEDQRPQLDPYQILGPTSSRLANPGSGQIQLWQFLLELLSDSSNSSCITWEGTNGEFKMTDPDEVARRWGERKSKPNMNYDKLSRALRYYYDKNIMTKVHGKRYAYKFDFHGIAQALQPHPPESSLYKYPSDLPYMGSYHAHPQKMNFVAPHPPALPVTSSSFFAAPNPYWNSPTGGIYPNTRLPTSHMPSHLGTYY
The conditions noted are these: protein: recombinant; tags: N-terminal GST; dsDNA, one strand shown. In outline: as §1

In another assay the target is ELF1 (Homo sapiens, UniProt P32519 1-619). The conditions noted are these: protein: recombinant; tags: N-terminal GST; dsDNA, one strand shown. In outline:
as §1

The next assay concerns the target T5, EHF (Homo sapiens, UniProt Q9NZC4 1-300).
T5 sequence: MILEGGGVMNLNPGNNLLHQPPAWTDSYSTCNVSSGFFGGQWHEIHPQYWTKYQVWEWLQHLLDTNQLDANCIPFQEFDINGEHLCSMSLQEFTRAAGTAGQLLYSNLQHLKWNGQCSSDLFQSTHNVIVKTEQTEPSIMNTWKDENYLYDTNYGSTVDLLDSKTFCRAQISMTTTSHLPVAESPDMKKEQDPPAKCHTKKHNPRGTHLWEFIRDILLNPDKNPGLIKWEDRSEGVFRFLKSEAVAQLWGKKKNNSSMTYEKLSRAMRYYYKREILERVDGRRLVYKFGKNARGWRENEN
The conditions noted are these: protein: recombinant; tags: N-terminal GST; dsDNA, one strand shown. The method in brief:
as §1

The next assay concerns the target SPI1 (Homo sapiens, UniProt P17947 1-270). The conditions noted are these: protein: recombinant; tags: N-terminal GST; dsDNA, one strand shown. The method in brief: as §1
The next assay deals with SPIB (Homo sapiens, UniProt Q01892 1-262). The conditions noted are these: protein: recombinant; tags: N-terminal GST; dsDNA, one strand shown. In outline:
as §1

The target of another assay is T6, ELK3 (Homo sapiens, UniProt P41970 1-407).
T6 sequence: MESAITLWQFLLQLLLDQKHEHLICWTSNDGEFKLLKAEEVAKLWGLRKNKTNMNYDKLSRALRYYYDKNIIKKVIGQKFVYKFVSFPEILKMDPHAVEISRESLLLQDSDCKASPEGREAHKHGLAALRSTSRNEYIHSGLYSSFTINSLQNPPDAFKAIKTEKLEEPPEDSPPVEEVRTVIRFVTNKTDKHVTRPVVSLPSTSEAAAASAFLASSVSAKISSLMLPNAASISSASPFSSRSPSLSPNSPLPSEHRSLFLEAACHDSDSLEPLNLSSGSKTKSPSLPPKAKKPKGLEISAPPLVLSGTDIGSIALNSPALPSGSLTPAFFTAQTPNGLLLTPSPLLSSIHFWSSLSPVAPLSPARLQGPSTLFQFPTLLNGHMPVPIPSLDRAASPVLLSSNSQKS
The conditions noted are these: protein: recombinant; tags: N-terminal GST; dsDNA, one strand shown. In outline:
as §1

A further assay has as its target T7, FEV (Homo sapiens, UniProt Q99581 1-238).
T7 sequence: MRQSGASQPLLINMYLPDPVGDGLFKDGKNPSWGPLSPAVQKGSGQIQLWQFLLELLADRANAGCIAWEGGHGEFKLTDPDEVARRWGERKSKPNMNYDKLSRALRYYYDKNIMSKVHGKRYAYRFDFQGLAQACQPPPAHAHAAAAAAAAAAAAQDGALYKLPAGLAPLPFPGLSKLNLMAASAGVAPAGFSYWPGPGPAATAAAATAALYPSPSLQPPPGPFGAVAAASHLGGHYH
The conditions noted are these: protein: recombinant; tags: N-terminal GST; dsDNA, one strand shown. In outline:
as §1

A further assay deals with ETV5 (Homo sapiens, UniProt P41161 1-510). The conditions noted are these: protein: recombinant; tags: N-terminal GST; dsDNA, one strand shown. The method in brief: as §1
ETV5, sequence (P41161 whole entry): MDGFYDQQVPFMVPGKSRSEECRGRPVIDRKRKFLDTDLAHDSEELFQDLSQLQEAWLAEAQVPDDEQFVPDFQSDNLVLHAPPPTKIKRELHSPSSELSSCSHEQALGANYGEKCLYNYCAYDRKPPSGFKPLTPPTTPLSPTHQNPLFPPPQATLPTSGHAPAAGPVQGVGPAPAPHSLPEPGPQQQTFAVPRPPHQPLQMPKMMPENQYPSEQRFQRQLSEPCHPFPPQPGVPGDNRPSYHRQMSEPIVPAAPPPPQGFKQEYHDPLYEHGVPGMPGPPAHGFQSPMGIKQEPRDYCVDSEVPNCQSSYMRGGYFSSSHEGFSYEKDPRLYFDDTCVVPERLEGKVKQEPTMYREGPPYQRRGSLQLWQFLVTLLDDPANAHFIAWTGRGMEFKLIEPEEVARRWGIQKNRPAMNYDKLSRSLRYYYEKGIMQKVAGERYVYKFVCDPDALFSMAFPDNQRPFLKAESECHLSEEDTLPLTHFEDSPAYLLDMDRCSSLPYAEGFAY
In a further assay the target is HSF1 (Homo sapiens, UniProt Q00613 1-529). The conditions noted are these: protein: recombinant; tags: N-terminal GST; chain copies: 3; dsDNA, one strand shown. The method in brief:
as §1

The next assay concerns the target T8, SPIC (Homo sapiens, UniProt Q8N5J4 1-248).
T8 sequence: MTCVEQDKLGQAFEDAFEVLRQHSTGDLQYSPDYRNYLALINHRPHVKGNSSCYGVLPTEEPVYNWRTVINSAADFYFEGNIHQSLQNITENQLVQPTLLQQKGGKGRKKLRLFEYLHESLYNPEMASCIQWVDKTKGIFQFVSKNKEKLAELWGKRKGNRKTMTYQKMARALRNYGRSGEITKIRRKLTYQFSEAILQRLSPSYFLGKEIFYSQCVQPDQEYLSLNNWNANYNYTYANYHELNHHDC
The conditions noted are these: protein: recombinant; tags: N-terminal GST; dsDNA, one strand shown. The method in brief: as §1

In a further assay the target is ELF4 (Homo sapiens, UniProt Q99607 1-663). The conditions noted are these: protein: recombinant; tags: N-terminal GST; dsDNA, one strand shown. The method in brief:
as §1

A further assay concerns the target T9, ELK4 (Homo sapiens, UniProt P28324-2 1-405).
T9 sequence: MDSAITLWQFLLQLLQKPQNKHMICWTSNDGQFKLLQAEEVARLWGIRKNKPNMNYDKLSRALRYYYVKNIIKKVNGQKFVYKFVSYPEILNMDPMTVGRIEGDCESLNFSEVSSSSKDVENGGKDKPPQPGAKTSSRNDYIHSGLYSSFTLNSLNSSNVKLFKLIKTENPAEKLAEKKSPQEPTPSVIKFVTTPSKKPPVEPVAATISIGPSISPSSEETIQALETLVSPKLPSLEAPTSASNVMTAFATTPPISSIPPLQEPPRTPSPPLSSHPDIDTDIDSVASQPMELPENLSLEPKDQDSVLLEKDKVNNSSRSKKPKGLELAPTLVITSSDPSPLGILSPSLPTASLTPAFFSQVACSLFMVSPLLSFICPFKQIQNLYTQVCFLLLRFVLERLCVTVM
The conditions noted are these: protein: recombinant; tags: N-terminal GST; dsDNA, one strand shown. The method in brief:
as §1

The target in another assay is T10, ETV2 (Homo sapiens, UniProt O00321 1-342).
T10 sequence: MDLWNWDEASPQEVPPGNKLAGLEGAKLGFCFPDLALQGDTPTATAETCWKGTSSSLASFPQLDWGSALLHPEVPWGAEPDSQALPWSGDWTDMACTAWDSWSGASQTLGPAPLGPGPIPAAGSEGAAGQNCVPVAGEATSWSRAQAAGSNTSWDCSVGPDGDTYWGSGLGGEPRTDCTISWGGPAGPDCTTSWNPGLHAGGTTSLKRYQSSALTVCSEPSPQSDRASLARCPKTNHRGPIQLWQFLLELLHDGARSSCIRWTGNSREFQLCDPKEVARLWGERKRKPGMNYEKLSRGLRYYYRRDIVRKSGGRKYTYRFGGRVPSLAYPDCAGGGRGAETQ
The conditions noted are these: protein: recombinant; tags: N-terminal GST; dsDNA, one strand shown. In outline: as §1

The next assay addresses T11, ELF3 (Homo sapiens, UniProt P78545 1-371).
T11 sequence: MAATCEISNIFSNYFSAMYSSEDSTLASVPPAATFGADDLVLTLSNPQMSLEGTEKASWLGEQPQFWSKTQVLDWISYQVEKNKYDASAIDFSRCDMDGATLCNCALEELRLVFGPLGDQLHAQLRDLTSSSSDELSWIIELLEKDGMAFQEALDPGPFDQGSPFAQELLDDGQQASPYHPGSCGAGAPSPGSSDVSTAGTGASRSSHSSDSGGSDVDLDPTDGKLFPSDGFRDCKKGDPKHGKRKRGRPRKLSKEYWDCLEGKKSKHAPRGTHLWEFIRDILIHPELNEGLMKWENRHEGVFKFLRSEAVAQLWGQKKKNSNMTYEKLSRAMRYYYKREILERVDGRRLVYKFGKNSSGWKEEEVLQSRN
The conditions noted are these: protein: recombinant; tags: N-terminal GST; dsDNA, one strand shown. The method in brief: as §1

A further assay addresses CRX (Homo sapiens, UniProt O43186 1-299). The conditions noted are these: protein: recombinant; tags: N-terminal GST; dsDNA, one strand shown. The method in brief: as §1
In another assay the target is ETV1 (Homo sapiens, UniProt P50549 1-477). The conditions noted are these: protein: recombinant; tags: N-terminal GST; dsDNA, one strand shown. The method in brief:
as §1

HSF1, sequence (Q00613 whole entry): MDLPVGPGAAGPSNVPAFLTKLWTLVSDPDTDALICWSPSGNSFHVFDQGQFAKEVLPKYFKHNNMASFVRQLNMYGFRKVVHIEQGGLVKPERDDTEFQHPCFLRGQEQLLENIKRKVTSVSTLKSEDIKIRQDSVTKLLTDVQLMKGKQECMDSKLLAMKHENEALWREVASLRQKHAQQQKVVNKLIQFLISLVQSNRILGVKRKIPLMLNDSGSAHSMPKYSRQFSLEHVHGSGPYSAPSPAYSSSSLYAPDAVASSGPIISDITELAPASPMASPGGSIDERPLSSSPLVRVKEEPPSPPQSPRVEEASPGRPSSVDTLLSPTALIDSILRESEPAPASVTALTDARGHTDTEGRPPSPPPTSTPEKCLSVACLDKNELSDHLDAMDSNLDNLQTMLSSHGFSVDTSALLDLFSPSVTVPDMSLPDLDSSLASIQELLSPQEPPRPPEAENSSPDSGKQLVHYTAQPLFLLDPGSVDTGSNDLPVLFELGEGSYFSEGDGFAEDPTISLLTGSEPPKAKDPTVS
CRX, sequence (O43186 whole entry): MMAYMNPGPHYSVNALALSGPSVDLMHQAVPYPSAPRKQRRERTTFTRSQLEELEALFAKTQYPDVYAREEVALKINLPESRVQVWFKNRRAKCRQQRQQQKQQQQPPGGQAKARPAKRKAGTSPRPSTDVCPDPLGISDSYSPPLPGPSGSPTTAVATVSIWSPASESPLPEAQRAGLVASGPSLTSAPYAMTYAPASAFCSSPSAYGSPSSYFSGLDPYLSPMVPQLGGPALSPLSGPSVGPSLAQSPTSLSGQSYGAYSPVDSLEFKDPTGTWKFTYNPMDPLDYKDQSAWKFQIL
SPIB, sequence (Q01892 whole entry): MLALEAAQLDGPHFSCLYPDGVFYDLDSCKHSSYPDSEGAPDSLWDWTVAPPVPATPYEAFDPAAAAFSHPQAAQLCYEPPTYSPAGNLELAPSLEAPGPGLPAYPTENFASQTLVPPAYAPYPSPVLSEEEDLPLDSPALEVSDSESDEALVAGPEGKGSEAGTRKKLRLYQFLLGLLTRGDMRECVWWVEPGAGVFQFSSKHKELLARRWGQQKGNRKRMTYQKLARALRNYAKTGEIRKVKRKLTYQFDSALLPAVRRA
ELF4, sequence (Q99607 whole entry): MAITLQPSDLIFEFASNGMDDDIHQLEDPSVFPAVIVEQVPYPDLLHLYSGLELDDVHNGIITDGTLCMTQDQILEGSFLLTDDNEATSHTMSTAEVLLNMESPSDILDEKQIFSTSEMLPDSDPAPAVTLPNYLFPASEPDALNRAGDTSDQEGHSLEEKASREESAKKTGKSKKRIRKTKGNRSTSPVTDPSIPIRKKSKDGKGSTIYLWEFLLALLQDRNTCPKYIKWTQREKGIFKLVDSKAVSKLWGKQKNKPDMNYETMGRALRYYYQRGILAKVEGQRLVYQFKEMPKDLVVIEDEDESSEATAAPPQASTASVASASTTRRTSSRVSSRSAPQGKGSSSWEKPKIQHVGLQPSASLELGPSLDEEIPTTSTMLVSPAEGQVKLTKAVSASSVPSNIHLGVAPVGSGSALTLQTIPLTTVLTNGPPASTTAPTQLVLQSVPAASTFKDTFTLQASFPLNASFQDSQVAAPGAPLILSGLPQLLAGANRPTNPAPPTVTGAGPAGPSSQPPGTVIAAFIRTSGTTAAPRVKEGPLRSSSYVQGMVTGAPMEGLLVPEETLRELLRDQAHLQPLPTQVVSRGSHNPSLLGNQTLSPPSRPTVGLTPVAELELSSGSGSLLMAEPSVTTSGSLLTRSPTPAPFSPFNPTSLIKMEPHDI
ETV1, sequence (P50549 whole entry): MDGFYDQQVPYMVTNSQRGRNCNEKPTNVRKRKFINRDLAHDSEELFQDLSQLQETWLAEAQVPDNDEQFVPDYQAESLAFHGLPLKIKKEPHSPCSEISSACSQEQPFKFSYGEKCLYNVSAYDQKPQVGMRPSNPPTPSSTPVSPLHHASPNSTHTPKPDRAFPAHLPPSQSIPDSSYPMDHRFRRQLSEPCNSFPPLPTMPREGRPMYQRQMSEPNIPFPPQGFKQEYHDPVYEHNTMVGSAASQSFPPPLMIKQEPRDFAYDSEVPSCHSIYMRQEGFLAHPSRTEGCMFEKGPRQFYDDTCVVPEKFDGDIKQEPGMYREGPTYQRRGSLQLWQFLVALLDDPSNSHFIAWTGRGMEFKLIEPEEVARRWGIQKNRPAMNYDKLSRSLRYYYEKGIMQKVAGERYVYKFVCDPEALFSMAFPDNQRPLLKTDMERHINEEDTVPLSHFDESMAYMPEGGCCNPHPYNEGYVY
ELF1, sequence (P32519 whole entry): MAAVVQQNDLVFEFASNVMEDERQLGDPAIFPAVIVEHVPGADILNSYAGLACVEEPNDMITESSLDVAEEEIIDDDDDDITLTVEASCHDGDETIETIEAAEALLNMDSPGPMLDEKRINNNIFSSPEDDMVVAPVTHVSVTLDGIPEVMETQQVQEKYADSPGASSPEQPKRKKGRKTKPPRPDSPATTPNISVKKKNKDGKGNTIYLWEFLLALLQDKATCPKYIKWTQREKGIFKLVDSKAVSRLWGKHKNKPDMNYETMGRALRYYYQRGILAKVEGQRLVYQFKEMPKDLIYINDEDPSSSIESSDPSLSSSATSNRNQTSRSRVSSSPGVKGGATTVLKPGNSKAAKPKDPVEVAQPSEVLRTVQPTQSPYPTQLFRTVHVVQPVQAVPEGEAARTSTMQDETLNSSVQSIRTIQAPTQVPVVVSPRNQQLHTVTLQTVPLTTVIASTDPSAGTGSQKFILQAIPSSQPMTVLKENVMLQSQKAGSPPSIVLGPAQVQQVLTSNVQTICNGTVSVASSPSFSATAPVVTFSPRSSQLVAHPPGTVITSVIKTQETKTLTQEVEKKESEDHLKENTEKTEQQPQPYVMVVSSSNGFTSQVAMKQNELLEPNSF

In the case of CCCCTT, the binding signal with FLI1 was 1.48 fold enrichment (6-mer frequency, TF over GST control); with ELK1, 1.55 fold enrichment (6-mer frequency, TF over GST control); with GABPA, 1.44 fold enrichment (6-mer frequency, TF over GST control); in the assay with ERG, 1.54 fold enrichment (6-mer frequency, TF over GST control); with ELF1, 1.53 fold enrichment (6-mer frequency, TF over GST control); with EHF, 1.62 fold enrichment (6-mer frequency, TF over GST control). Also, the binding signal is 2.01 fold enrichment (6-mer frequency, TF over GST control) with SPI1; 1.53 fold enrichment (6-mer frequency, TF over GST control) with SPIB; 1.51 fold enrichment (6-mer frequency, TF over GST control) in the assay with ELK3; 1.57 fold enrichment (6-mer frequency, TF over GST control) in the assay with FEV; 1.62 fold enrichment (6-mer frequency, TF over GST control) with ETV5; 1.37 fold enrichment (6-mer frequency, TF over GST control) with HSF1. The binding signal in the assay with SPIC was 1.56 fold enrichment (6-mer frequency, TF over GST control); in the assay with ELF4 it was 1.63 fold enrichment (6-mer frequency, TF over GST control); in the assay with ELK4 it was 1.53 fold enrichment (6-mer frequency, TF over GST control); with ETV2, 1.35 fold enrichment (6-mer frequency, TF over GST control); in the assay with ELF3, 1.6 fold enrichment (6-mer frequency, TF over GST control); with CRX it was 1.41 fold enrichment (6-mer frequency, TF over GST control). The binding signal with ETV1 was 1.63 fold enrichment (6-mer frequency, TF over GST control).

These data come from article PMC7862700, “An all-to-all approach to the identification of sequence-specific readers for epigenetic DNA modifications on cytosine”.
